In PubChem BioAssay AID1851 (National Center for Advancing Translational Sciences (NCATS), 2009):
The whole screen tested about 16,000 compounds, of which about 5,700 (36%) were called active. Inconclusive results (about 24%) are left out. Calls follow the shape of the dose curve; as a rule, active = well fitted curve in the direction sought with a large enough effect; inconclusive = small, poorly fitted or top-dose-only effect, or effect the other way; inactive = no such curve, though single readings can be large or run the other way. The list shows a part of the results.
% is scaled to controls: 0 for no effect and ±100 for the full control effect.

Each molecule was assayed against Cytochrome P450 1A2 (Homo sapiens) (UniProt P05177) (assay: Cytochrome panel assay with activity outcomes). Details: recombinant CYP, pro-luciferin dealkylation, luminescence, p450-cyp1a2; series mostly up to 57.1 µM.
Cytochrome P450 1A2 (Homo sapiens), sequence (P05177 whole entry, looked up): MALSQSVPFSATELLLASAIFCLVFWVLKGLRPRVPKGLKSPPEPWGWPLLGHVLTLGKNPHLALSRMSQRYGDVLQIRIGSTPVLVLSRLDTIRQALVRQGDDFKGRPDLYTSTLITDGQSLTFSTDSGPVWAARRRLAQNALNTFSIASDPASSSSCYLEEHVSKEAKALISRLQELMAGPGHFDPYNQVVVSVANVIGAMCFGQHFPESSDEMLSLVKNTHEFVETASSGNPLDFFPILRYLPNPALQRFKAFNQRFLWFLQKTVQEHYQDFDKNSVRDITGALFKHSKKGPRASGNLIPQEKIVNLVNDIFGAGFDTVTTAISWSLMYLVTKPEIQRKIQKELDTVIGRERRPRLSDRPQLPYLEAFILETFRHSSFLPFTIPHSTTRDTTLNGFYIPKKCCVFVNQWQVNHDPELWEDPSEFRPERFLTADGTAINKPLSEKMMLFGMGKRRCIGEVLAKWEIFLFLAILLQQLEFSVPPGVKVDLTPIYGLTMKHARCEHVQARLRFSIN
With `c1cc(CN2CCCC3(CCNCC3)C2)ccn1` the AC50 was “inactive”.
With `N#CC(C#N)=Cc1ccc(O)c(O)c1` the AC50 was 5.01 µM (active).
In the case of `CC[N+](CC)(CC)CCOc1cccc(OCC[N+](CC)(CC)CC)c1OCC[N+](CC)(CC)CC`, the AC50 is reported as “inactive”.
For `NC(N)=NCCN=C(N)N`, the activity, negative = inhibition was -17.5% [at 11.4 µM] (inactive).
In the case of `C[C@@]12CC[C@H](O[C@@H]3O[C@H](CO)[C@@H](O)[C@H](O)[C@@H]3O)C[C@@H]1CC[C@H]1[C@H]2CC[C@@]2(C)[C@@H](C3=CCOC3=O)CC[C@]12O`, the activity, negative = inhibition is reported as -11.7% [at 11.4 µM] (inactive).
`COc1ccc2[nH]c3c(c2c1)CCNC3` was tested, and the AC50 was 3.16 µM (active).
In the case of `O=C(CCCN1CCC(n2c(=O)[nH]c3ccccc32)CC1)c1ccc(F)cc1`, the AC50 is reported as “inactive”.
In the case of `CCC(=O)O[C@@](Cc1ccccc1)(c1ccccc1)[C@@H](C)CN(C)C`, the AC50 is reported as “inactive”.
For `S=C(S)N1CCCC1`, the AC50 was 31.6 µM (active).
With `CN(N=O)C(=O)N[C@H]1C(O)OC(CO)[C@@H](O)[C@H]1O` (some centres undefined) the AC50 was “inactive”.
With `c1ccc(N2CC[C@@]3(CCCNC3)C2)nc1` the AC50 was “inactive”.
`O=[N+]([O-])c1ccc(N2CCNCC2)cc1NCC1CCCO1` (centres undefined) was tested, and the AC50 was 1.41 µM (active).
With `CN1[C@@H]2CCC[C@H]1CC(=O)C2` the AC50 was “inactive”.
With `OC(c1ccccc1)(c1ccccc1)C1CCCN1` (centres undefined) the AC50 was 15.8 µM (active).
With `CC(C)COC(=O)OCN1C(=O)CN(CCN2CC(=O)N(COC(=O)OCC(C)C)C(=O)C2)CC1=O` the AC50 was “inactive”.
For `CN(C)Cc1c[nH]c2ccccc12`, the activity, negative = inhibition was -20.8% [at 25.6 µM] (inactive).
`NCc1cc(=O)[nH]o1` was tested, and the AC50 was “inactive”.
For `O=C(c1ccncc1)N1CCC2(CC1)CN(Cc1ccccc1)C2`, the AC50 was “inactive”.
In the case of `COc1cc2c(c(OC)c1OC)-c1ccc(O)c(=O)cc1[C@H](N)CC2`, the AC50 is reported as “inactive”.
In the case of `N[C@H](Cc1c[nH]c2ccccc12)P(=O)(O)O`, the activity, negative = inhibition is reported as -15.7% [at 11.4 µM] (inactive).
For `CCCCc1nc2ccccc2c(=O)n1-c1ccccc1[N+](=O)[O-]`, the AC50 was 14.1 µM (active).
For `C[N+]1(C)C2CC(OC(=O)C(CO)c3ccccc3)CC1[C@@H]1O[C@H]21` (some centres undefined), the AC50 was “inactive”.
`O=S(=O)(c1ccccc1)N1CCCCC1c1cccnc1` (centres undefined) was tested, and the AC50 was “inactive”.
With `C/C=C1\C[C@H](C)[C@@](O)(CO)C(=O)OCC2=CCN3CC[C@@H](OC1=O)[C@@H]23` the AC50 was “inactive”.
For `CCCN1CCC[C@@H]2Cc3[nH]ncc3C[C@H]21`, the AC50 was “inactive”.
With `COc1cc(C(=O)OC2C[C@H]3CC[C@@H](C2)N3C)ccc1O` (some centres undefined) the activity, negative = inhibition was -0.206% [at 25.6 µM] (inactive).
`COc1ccc2c3c([nH]c2c1)C(C)=NCC3` was tested, and the AC50 was 0.794 µM (active).
`CO[C@@H]1CC=C2CCN3CCC4=C(CC(=O)OC4)[C@]23C1` was tested, and the AC50 was “inactive”.
In the case of `C=C1[C@@H]2CC[C@H]3[C@@]4(C)C[C@@H](O[C@@H]5O[C@H](CO)[C@H](OS(=O)(=O)O)[C@@H](OS(=O)(=O)O)[C@@H]5OC(=O)CC(C)C)C[C@@H](C(=O)O)[C@H]4CC[C@@]3(C2)[C@H]1O`, the AC50 is reported as “inactive”.
With `CCN1C[C@]2(C)CC[C@@H](O)[C@]34[C@@H]5CC6[C@@H](OC)C[C@@](O)([C@H]5[C@@H]6O)[C@@H](C[C@@H]23)[C@H]14` the AC50 was “inactive”.
In the case of `Cn1cc(C(=O)C(=O)N[C@H]2CN3CCC2CC3)c2ccccc21`, the AC50 is reported as 15.8 µM (active).
For `CC(=O)NCCc1c[nH]c2ccccc12`, the AC50 was 15.8 µM (active).
For `COc1ccc2[nH]c3c(c2c1)CCN=C3C`, the AC50 was 1.58 µM (active).
For `COC(=O)N1CCN(C(=O)Cc2ccc(Cl)c(Cl)c2)[C@H](CN2CCCC2)C1`, the AC50 was “inactive”.
For `Cc1ccccc1-c1cncnc1NCCc1cnc[nH]1`, the AC50 was 5.01 µM (active).
`CO[C@H]1[C@H](O)[C@H](O[C@@H]2[C@H](Oc3cccc4c(O)c5c(=O)oc6ccc(C)c7c(=O)oc(c34)c5c67)O[C@@H](C)[C@H](O)[C@H]2O)O[C@@H](C)[C@@H]1O` was tested, and the activity, negative = inhibition was -16.6% [at 11.4 µM] (inactive).
With `Oc1ccc2c3c1O[C@@H]1c4[nH]c5c(c4C[C@@]4(O)[C@@H](C2)N(CC2CC2)CC[C@]314)C[C@]1(O)[C@@H]2Cc3ccc(O)c4c3[C@@]1(CCN2CC1CC1)[C@H]5O4` the AC50 was “inactive”.
In the case of `COc1ccccc1CN1CCCC2(CCN(C(=O)Oc3ccccc3)CC2)C1`, the AC50 is reported as “inactive”.
`CN(C)C(=O)Oc1cc(OC(=O)N(C)C)cc([C@@H](O)CNC(C)(C)C)c1` was tested, and the activity, negative = inhibition was -3.04% [at 25.6 µM] (inactive).
For `CC(C)COc1ccc(C2(C#N)CC[N+](C)(C)CC2)cc1`, the AC50 was “inactive”.
In the case of `CC(=O)O[C@H]1C[C@@H](O[C@@H]2[C@H](C)O[C@H](O[C@@H]3[C@H](C)O[C@H](O[C@@H]4CC[C@@]5(C)[C@@H](CC[C@]6(C)[C@]5(C)C[C@H](O)[C@]5(C)[C@@H](C7=CC(=O)OC7)CC[C@@]56O)C4)C[C@@H]3O)C[C@@H]2O)O[C@@H](C)[C@H]1O[C@H]1O[C@@H](CO)[C@@H](O)[C@@H](O)[C@@H]1O`, the AC50 is reported as “inactive”.
For `Cc1nc(-c2ccc(-c3ccc(C(=O)N4CCc5cc6c(cc54)C4(CCN(C)CC4)CO6)cc3)c(C)c2)no1`, the AC50 was “inactive”.
`S=C(Nc1ccc(Cl)cc1)NC1CC2CCCC(C1)N2C1CCCC1` (centres undefined) was tested, and the AC50 was “inactive”.
With `O=C(O)CP(=O)(O)c1ccc(Cl)cc1` the AC50 was “inactive”.
For `C[C@@]12CC[C@H]3[C@@H](CC[C@@H]4C[C@H]5S[C@H]5C[C@]43C)[C@H]1CC[C@H]2O`, the AC50 was 0.0251 µM (active).
For `Nc1ccncc1`, the AC50 was “inactive”.
With `COC1=C[C@H]2C3=C([C@H]2C1=O)[C@H](NC(C)=O)CCc1cc(OC)c(OC)c(OC)c13` the AC50 was “inactive”.
`CN1[C@H]2CC(=O)C[C@@H]1[C@@H](O)C2` was tested, and the AC50 was “inactive”.
In the case of `COc1cc(-c2ccc(=O)[nH]n2)ccc1OC(F)F`, the AC50 is reported as 2.51 µM (active).
For `COc1c2c(cc3c1OCO3)CCN(C)C2`, the AC50 was 2 µM (active).
With `CCCC(CCC)C(=O)O` the AC50 was “inactive”.
With `CC[C@H]1CN2CCc3cc(OC)c(OC)cc3[C@H]2C[C@@H]1C[C@H]1NCCc2c1[nH]c1ccc(O)cc21` the activity, negative = inhibition was -7.35% [at 11.4 µM] (inactive).
For `c1cc(CN2CC3(CCNCC3)C2)ccn1`, the AC50 was “inactive”.
With `CC(C)Oc1cccnc1N(C)C1CCN(Cc2ccccc2)CC1` the AC50 was “inactive”.
In the case of `C=CCN1CC[C@]23c4c5ccc(O)c4O[C@@H]2/C(=N/NC(=O)c2ccccc2)CC[C@@]3(O)[C@H]1C5`, the AC50 is reported as “inactive”.
For `CC1=NCCc2c1[nH]c1cc(O)ccc21`, the AC50 was 12.6 µM (active).
With `N[C@H](Cc1o[nH]c(=O)c1Cl)C(=O)O` the AC50 was “inactive”.
`O=C(O)/C=C(\CC(=O)O)C(=O)O` was tested, and the activity, negative = inhibition was -6.78% [at 11.4 µM] (inactive).
For `C[C@H](CCC(=O)O)[C@H]1CC[C@]2(C)[C@@H]3C(=O)C[C@H]4C(C)(C)[C@@H](O)CC[C@]4(C)[C@H]3C(=O)C[C@@]12C`, the activity, negative = inhibition was -10.7% [at 11.4 µM] (inactive).
